Shown are actives, neighbours in structure and some others; about 19% of the full set was active somewhere.
HT1080 IDH1KD tx – toxicity to HT-1080 IDH1 knockdown cells (counter line); HT-1080 IDH1 knockdown viability, ATP luminescence, 48 h; Potency, µM (titrated, usually from 46.1 µM), for the others: top-dose activity, negative = toxicity, hits mostly cytotoxic; 2% of 360,000 active; AID 686971;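 note: 0% = DMSO wells and -100% = cell-free medium wells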
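Assay cells: HT-1080 with IDH1 knockdown, 750 per well, RPMI/5% FBS. Exposure: 48 h at 37 °C following 2 h pre-incubation. Read: CellTiter-Glo luminescence; fitted concentration-response, curve class assigned.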
HT1080-NT tox – kills 2HG-producing HT-1080-NT fibrosarcoma cells. HT-1080-NT fibrosarcoma viability, CellTiter-Glo ATP luminescence, 48 h. Potency, µM (highest dose often 46.1 µM), without a hit: at the top dose activity, negative = less viability, usual class: cytotoxic. 1.6% of 360,000 active. AID 686970;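 note: NT is the 2HG producing partner of a matched IDH1 knockdown line; 0% = DMSO-treated cells and -100% = media-only wells without cells; nearly all actives have a fitted effect of over 55% in size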
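HT-1080-NT; 750 cells/well; 5% FBS RPMI; 48 h compound, 37 degrees C; CellTiter-Glo luminescence; curve fitting and curve-class assignment.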
TDP1 cell noCPT – qHTS for Inhibitors of human tyrosyl-DNA phosphodiesterase 1 (TDP1): qHTS in cells in absence of CPT | DT40 Tdp1-/- hTDP1 cells, no CPT, ATP luminescence, 48 h | Potency, µM (top dose mostly 46.2 µM), without a hit: top-dose activity change, negative = growth inhibition, hits mostly inhibitors | 15% of 420,000 active | AID 686978, 2013; note: nearly all actives have a fitted effect of over 55% in size
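Camptothecin absent (DMSO only). Human TDP1-complemented DT40 knockout cells, 400 cells/well, 37 °C for minimum 48 hr; ATP measured via CellTiter-Glo, 30 min dark incubation, luminescence.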
KB-V1 cytotox – kills drug-selected multidrug resistant KB-V1 cells; KB-V1 MDR cells viability, CellTiter-Glo, 72 h; Potency, µM (top dose mostly 46.1 µM), most hits filed as cytotoxic; 3.4% of 400,000 active; note: nearly all actives have a fitted effect of over 60% in size
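Following 72 h at 37 degrees C with compound, KB-V1 cell viability was read by CellTiter-Glo luminescence, medium being phenol-red-free DMEM plus 10% FBS; concentration-response parameters came from normalized, curve-fitted qHTS data.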
KB-3-1 cytotox – KB-3-1 parental cell cytotoxicity. Potency, µM (series often up to 46.1 µM), hits mostly cytotoxic. 1.4% of 400,000 active. KB-3-1 viability, CellTiter-Glo ATP luminescence, 72 h; note: nearly all actives have a fitted effect of over 60% in size
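Viability of parental KB-3-1 cells, measured by CellTiter-Glo luminescence, followed a 72 h incubation at 37 °C with pinned compounds in phenol-red-free DMEM containing 10% FBS.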
DT40 TDP1 CPT – DT40-hTDP1 cell growth loss with CPT. chicken DT40 Tdp1-/-;hTDP1 cells + 20 nM CPT, ATP luminescence, 48 h. Potency, µM (titrated, usually from 46.2 µM), for inactives: at the highest dose activity change, negative = growth inhibition, hits mostly inhibitors. 12% of 420,000 active; note: nearly all actives have a fitted effect of over 55% in size
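Chicken DT40 Tdp1-/- cells stably complemented with human TDP1 were seeded at 400 cells/well in medium containing 20 nM camptothecin, exposed to pin-transferred compounds, and grown at 37 °C for at least 48 hr. Viability was read as ATP luminescence.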
* marks the source's active call; other numbers are inactive results. Calls come from the whole dose curve; as a rule, active = well fitted curve in the direction sought with a large enough effect; inconclusive = small, poorly fitted or top-dose-only effect, or another doubt; inactive = no such curve, though single readings can be large; an effect the other way counts as inactive or inconclusive. Unless noted, % is set by controls: 0 for no effect and ±100 for the full control effect; potency is the fitted concentration of half-maximal effect.

For CCCC(=O)NC(c1ccco1)c1cc([N+](=O)[O-])c2cccnc2c1O (configuration not stated) the results were HT1080 IDH1KD tx -22%, HT1080-NT tox -8%, TDP1 cell noCPT -22%, KB-V1 cytotox inconclusive, KB-3-1 cytotox inconclusive and DT40 TDP1 CPT -7%.
Screening C=CCn1c(SCC(=O)NC23CC4CC(CC(C4)C2)C3)nc2cc(C(=O)O)ccc2c1=O returned HT1080 IDH1KD tx 3%, HT1080-NT tox 6%, TDP1 cell noCPT -1%, KB-V1 cytotox inactive, KB-3-1 cytotox inactive and DT40 TDP1 CPT 0%.
Screening COc1ccccc1NC(=O)CN1CCN(CC(=O)Nc2ccc(F)cc2)CC1 returned HT1080 IDH1KD tx 0%, HT1080-NT tox -2%, TDP1 cell noCPT inconclusive, KB-V1 cytotox inactive, KB-3-1 cytotox inactive and DT40 TDP1 CPT -21%.
Screening Cc1cc(C)c(S(=O)(=O)N2C[C@H]3CON(C)[C@H]3C[C@H]2c2ccc(N3CCCCC3)cc2)c(C)c1 returned HT1080 IDH1KD tx -21%, HT1080-NT tox -4%, TDP1 cell noCPT inconclusive, KB-V1 cytotox inactive, KB-3-1 cytotox inactive and DT40 TDP1 CPT inconclusive.
COc1ccc(C2CC(c3ccccc3)=NN2C(=O)c2ccc(F)cc2)cc1 (configuration not stated) was read as HT1080 IDH1KD tx -26%, HT1080-NT tox -16%, TDP1 cell noCPT 29µM*, KB-V1 cytotox inactive, KB-3-1 cytotox inactive and DT40 TDP1 CPT inconclusive.
Screening Cc1ccccc1Oc1nc2ccccn2c(=O)c1/C=C(\C#N)c1nc2ccccc2[nH]1 returned TDP1 cell noCPT -11% and DT40 TDP1 CPT -22%.
CCCCN(C(=O)CCC(=O)Nc1cc(C)on1)C(C(=O)NC1CCCC1)c1ccccc1OCC (configuration not stated) was read as HT1080 IDH1KD tx -1%, HT1080-NT tox -11%, TDP1 cell noCPT inconclusive, KB-V1 cytotox inconclusive, KB-3-1 cytotox inactive and DT40 TDP1 CPT inconclusive.
For CCc1ccccc1NC(=O)CN(c1ccccc1OC)S(=O)(=O)c1ccc(C)cc1 the results were TDP1 cell noCPT 18µM*, KB-V1 cytotox inactive, KB-3-1 cytotox inactive and DT40 TDP1 CPT inconclusive.
`COc1ccc(NC(=O)CSc2nc3ccccc3c(=O)n2CCC(=O)NC2CCCCC2)c(OC)c1` gave TDP1 cell noCPT -5%, KB-V1 cytotox inactive, KB-3-1 cytotox inactive and DT40 TDP1 CPT -3%.
COc1cccc(NC(=O)COc2ccc3c(c2)CCC3)c1 was read as HT1080 IDH1KD tx -15%, HT1080-NT tox -4%, TDP1 cell noCPT 3%, KB-V1 cytotox inconclusive, KB-3-1 cytotox inactive and DT40 TDP1 CPT 0%.
`COc1cc(NC(=O)c2ccc(OC)c([N+](=O)[O-])c2)ccc1NC(=O)c1cccs1` gave HT1080 IDH1KD tx -18%, HT1080-NT tox -1%, TDP1 cell noCPT 6%, KB-V1 cytotox inactive, KB-3-1 cytotox inactive and DT40 TDP1 CPT 5%.
CN(Cc1nc2ccccc2c(=O)[nH]1)c1ccccc1 was read as HT1080 IDH1KD tx 5%, HT1080-NT tox 8%, TDP1 cell noCPT -12%, KB-V1 cytotox inconclusive, KB-3-1 cytotox inactive and DT40 TDP1 CPT inconclusive.
S=C(NCCCN1CCN(CCCNC(=S)NC2CCCCC2)CC1)NC1CCCCC1 was read as HT1080 IDH1KD tx inconclusive, HT1080-NT tox inconclusive, TDP1 cell noCPT 15µM*, KB-V1 cytotox inconclusive, KB-3-1 cytotox inactive and DT40 TDP1 CPT 15µM*.
`COc1cc(NC(=O)CN2CCC(Cc3ccccc3)CC2)c(C)cc1[N+](=O)[O-]` gave HT1080 IDH1KD tx 9%, HT1080-NT tox 6%, TDP1 cell noCPT 8.2µM*, KB-V1 cytotox inactive, KB-3-1 cytotox inactive and DT40 TDP1 CPT 7.3µM*.
`CCN(C(=O)Cn1c(C(=O)OC)cc2oc3ccccc3c21)c1cccc(C)c1` gave TDP1 cell noCPT 18µM*, KB-V1 cytotox inactive, KB-3-1 cytotox inactive and DT40 TDP1 CPT 12µM*.
Screening CC(=O)Nc1cc(-c2ccc(S(C)(=O)=O)cc2)cn2c(-c3ccc(F)c(Cl)c3)cnc12 returned HT1080 IDH1KD tx -26%, HT1080-NT tox -23%, TDP1 cell noCPT 16µM*, KB-V1 cytotox inactive, KB-3-1 cytotox inactive and DT40 TDP1 CPT 18µM*.
For Cc1ccc(CCNC(=O)Cn2c(-c3cccs3)cc3ccccc32)cc1 the results were TDP1 cell noCPT inconclusive, KB-V1 cytotox inactive, KB-3-1 cytotox inactive and DT40 TDP1 CPT inconclusive.
Screening COC(=O)[C@]12CCCCC=C1N(CCc1ccc(OC)c(OC)c1)C(=O)[C@H](CC(=O)NCc1cccs1)C2 returned HT1080 IDH1KD tx 0%, HT1080-NT tox 4%, TDP1 cell noCPT 16µM*, KB-V1 cytotox inactive, KB-3-1 cytotox inactive and DT40 TDP1 CPT 21µM*.
For COC(=O)c1[nH]c2ccc(Br)cc2c1NC(=O)CN1CCCc2ccccc21 the results were HT1080 IDH1KD tx inconclusive, HT1080-NT tox -23%, TDP1 cell noCPT 18µM*, KB-V1 cytotox inactive, KB-3-1 cytotox inactive and DT40 TDP1 CPT 21µM*.
`O=C(NCc1ccccc1)c1ccc(Cn2cc(C(F)(F)F)ccc2=O)cc1` gave HT1080 IDH1KD tx 2%, HT1080-NT tox 2%, TDP1 cell noCPT -13%, KB-V1 cytotox 13µM*, KB-3-1 cytotox inactive and DT40 TDP1 CPT 11%.
Screening Clc1ccc2ncnc(NCc3ccc4c(c3)OCO4)c2c1 returned TDP1 cell noCPT 2.5µM* and DT40 TDP1 CPT 3.2µM*.
CCN1CCN(c2nn3c(=O)c4ccccc4nc3c3ccccc23)CC1 was read as HT1080 IDH1KD tx inconclusive, HT1080-NT tox inconclusive, TDP1 cell noCPT 16µM*, KB-V1 cytotox inconclusive, KB-3-1 cytotox inconclusive and DT40 TDP1 CPT inconclusive.
`Cc1ccc2c(c1)N(C(=O)NCc1ccccc1)CCO2` gave TDP1 cell noCPT -8%, KB-V1 cytotox inactive, KB-3-1 cytotox inactive and DT40 TDP1 CPT 0%.
`O=C(CSc1nc2c([nH]c3ccccc32)c(=O)n1-c1ccc(F)cc1)N1CCCCCC1` gave TDP1 cell noCPT inconclusive, KB-V1 cytotox inactive, KB-3-1 cytotox inactive and DT40 TDP1 CPT inconclusive.
`CN1/C(=C/c2cc[n+](C)c3ccccc23)C=Cc2ccccc21` gave HT1080 IDH1KD tx 5.8µM*, HT1080-NT tox 7.3µM*, TDP1 cell noCPT 0.18µM*, KB-V1 cytotox inactive, KB-3-1 cytotox 6.5µM* and DT40 TDP1 CPT 0.46µM*.
CCOC(=O)CN(Cc1ccccc1)C(C(=O)NC1CCCCC1)c1ccc(OC)cc1 (configuration not stated) was read as TDP1 cell noCPT inconclusive, KB-V1 cytotox inconclusive, KB-3-1 cytotox inactive and DT40 TDP1 CPT inconclusive.
`Cn1c(CNC(=O)CCNC(=O)c2cccc(Br)c2)cc(=O)n(C)c1=O` gave HT1080 IDH1KD tx -13%, HT1080-NT tox 2%, TDP1 cell noCPT 15%, KB-V1 cytotox inactive, KB-3-1 cytotox inactive and DT40 TDP1 CPT -9%.

Compound activity as filed in PubChem.
